NPR2 activator – GC-B (human) receptor activation. P20594. HEK293-GC-B cells, CNP EC30, cGMP TR-FRET; 0% at EC30 CNP, 100% saturating CNP. activation, % at 10 µM. 370,000 compounds, 0.11% hits;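 active means activation at 10 µM reaching about 35% in either raw or pattern-adjusted values, limit read from the data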
Target sequence (P20594 whole entry, looked up): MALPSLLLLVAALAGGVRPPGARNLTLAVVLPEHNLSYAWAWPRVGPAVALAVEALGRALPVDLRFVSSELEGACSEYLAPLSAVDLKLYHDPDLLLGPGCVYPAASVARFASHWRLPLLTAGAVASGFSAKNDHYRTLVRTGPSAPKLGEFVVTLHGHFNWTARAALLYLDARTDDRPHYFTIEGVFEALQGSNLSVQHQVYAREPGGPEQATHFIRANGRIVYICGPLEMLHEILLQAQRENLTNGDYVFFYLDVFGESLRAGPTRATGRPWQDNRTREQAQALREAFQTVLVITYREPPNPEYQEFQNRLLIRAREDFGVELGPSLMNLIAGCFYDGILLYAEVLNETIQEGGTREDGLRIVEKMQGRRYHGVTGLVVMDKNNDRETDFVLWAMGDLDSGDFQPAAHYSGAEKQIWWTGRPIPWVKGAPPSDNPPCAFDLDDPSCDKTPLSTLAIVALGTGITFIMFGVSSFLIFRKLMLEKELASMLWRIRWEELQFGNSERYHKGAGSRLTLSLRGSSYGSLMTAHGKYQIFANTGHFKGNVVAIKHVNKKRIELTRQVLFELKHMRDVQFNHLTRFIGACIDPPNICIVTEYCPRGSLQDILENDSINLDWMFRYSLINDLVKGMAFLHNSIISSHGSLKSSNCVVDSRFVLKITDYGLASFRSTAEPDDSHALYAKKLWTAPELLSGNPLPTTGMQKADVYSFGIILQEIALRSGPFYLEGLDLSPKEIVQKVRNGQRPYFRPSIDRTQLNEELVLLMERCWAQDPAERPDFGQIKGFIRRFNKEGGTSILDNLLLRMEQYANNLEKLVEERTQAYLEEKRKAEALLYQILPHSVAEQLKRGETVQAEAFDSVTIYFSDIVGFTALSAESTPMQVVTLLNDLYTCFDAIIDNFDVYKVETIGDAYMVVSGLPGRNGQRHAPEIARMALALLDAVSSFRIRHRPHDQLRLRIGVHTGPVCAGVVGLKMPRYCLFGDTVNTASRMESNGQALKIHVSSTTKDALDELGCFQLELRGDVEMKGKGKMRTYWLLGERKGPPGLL
Rce1 inh – yeast Ras-converting enzyme inhibition; yeast membranes, quenched prenylated peptide cleavage fluorescence; calls only; 290,000 compounds, 0.27% hits; AID 2563;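 active means fall in fluorescence gain of 50% or more versus controls, with final raw signal at or below 3038400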;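 further: plate controls were neutral control wells for no effect and wells lacking membranes for full effect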
NSD2 HMT inh – blocks human histone methyltransferase NSD2; O96028; inhibition, % at 12.5 µM; NSD2 peptide methylation, AlphaScreen, 120 min; AID 743445; 310,000 compounds, 0.54% hits; in the data active means inhibition above about 50%
Efflux pump inh – inhibitors of Candida antifungal efflux pumps expressed in yeast; AID 485275; S. cerevisiae Candida pump triplex, Nile Red efflux; inhibition, % at 10 µM; 330,000 compounds, 0.44% hits;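 active means plate passing quality check with inhibition over a set limit, or well fluorescence over plate mean plus 4 SD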;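 further: Nile Red retained in pooled yeast measured as flow cytometry median fluorescence; 0% = buffer negative control and 100% = Enniatin B positive control; higher means more Nile Red kept so more efflux inhibition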
V-ATPase pH – alters yeast V-ATPase proton transport. S. cerevisiae, pHLuorin cytosolic pH fluorescence. response, % at 10 µM. 350,000 compounds, 0.37% hits; in the data active means response mostly above about 7.3%, no sharp cut-off; inactive means mostly below about 5.4%; further: actives read high
NPR1 activator – GC-A (human) enzyme activation; P16066; HEK293 GC-A cells, cGMP TR-FRET, EC30 ANP; 0% at EC30 ANP, 100% saturating ANP; activation, % at 10 µM; 370,000 compounds, 0.14% hits; AID 1671463; in the data active means activation above about 40%
Cmpd fluor yeast – compound fluorescence in yeast efflux pump counter-screen. S. cerevisiae AD/pABC3, flow cytometry. fluorescence ratio to DMSO, % at 10 µM. AID 588517. shares compounds with Efflux pump inh. 1,700 compounds, 4% hits;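 active means fluorescence ratio to DMSO above its plate's cutoff, the plate mean ratio plus 5 SD, cut at about 210% in these data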;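 further: unstained yeast with no Nile Red so the signal is compound autofluorescence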
CaMdr1 efflux inh – Candida Mdr1 efflux pump inhibition | AID 588518 | inhibition, % at 10 µM | 1,700 compounds, 1% hits | shares compounds with Efflux pump inh | S. cerevisiae AD/CaMDR1, Nile Red efflux, flow cytometry; in the data active means inhibition above about 26%;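 further: 0% = DMSO vehicle and 100% = reference inhibitor; higher means more Nile Red retained so more efflux inhibition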
CaCdr2 efflux inh – inhibitors of Candida albicans Cdr2 efflux pump; shares compounds with Efflux pump inh; S. cerevisiae AD/CaCDR2, Nile Red retention, flow cytometry; Nile Red retention ratio vs DMSO, % at 10 µM; 1,700 compounds, 4% hits; in the data active means Nile Red retention ratio vs DMSO above about 190%;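 further: higher ratio means more blocking of Cdr2 efflux of the dye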
CaCdr1 efflux inh – blocks the Candida albicans Cdr1 efflux pump in yeast | shares compounds with Efflux pump inh | S. cerevisiae AD/CaCDR1, Nile Red efflux, flow cytometry | inhibition, % at 10 µM | 1,700 compounds, 1% hits | AID 588522;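 active means inhibition above the screen-wide mean plus twice its standard deviation, cut at about 32% in these data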
An asterisk follows results filed as active; i = inactive; . = no result shown. Most compounds without a hit are left out; they make up all but 1.6% or so of the library.

SMILES | NPR2 activator | Rce1 inh | NSD2 HMT inh | Efflux pump inh | V-ATPase pH | NPR1 activator | Cmpd fluor yeast | CaMdr1 efflux inh | CaCdr2 efflux inh | CaCdr1 efflux inh
CC1CC(=O)N(CC(=O)Nc2ccc3c(c2)OCO3)c2ccccc2S1 (stereo not given) | -8 | i | 0 | 0 | 1 | -11 | 80 | 0 | 89 | 0
COc1ccc(C(=O)CC(=O)c2ccc(OC)cc2)cc1 | -4 | i | -5 | 0 | 0 | 2 | . | . | . | .
CN(C)CC/C=C1/c2ccccc2Sc2ccc(Cl)cc21 | -17 | i | 25 | 0 | -1 | -32 | 97 | 0 | 94 | 0
COC(=O)c1ccc(CNC(=O)COC(=O)CCC2CCCC2)cc1 | 3 | i | 0 | 17* | 2 | 3 | 115 | 0 | 114 | 0
CCc1ccc(NC(=S)N2CCC(NC(=O)C3CCCCC3)CC2)cc1 | -3 | i | 2 | 0 | -4 | 4 | . | . | . | .
COCCN1C(=O)/C(=C/c2ccc(N3CCCC3)cc2C)SC1=S | -4 | i | 4 | 2.2* | -1 | -2 | 318* | 1 | 129 | 0
O=C(CSc1ccc(Br)cc1)N1CCN(S(=O)(=O)c2ccccc2)CC1 | -2 | i | -1 | 2.0* | 1 | -6 | 104 | 0 | 105 | 0
O=C(COC(=O)c1ccc(Sc2ncn[nH]2)c([N+](=O)[O-])c1)Nc1ccc(Cl)c(Cl)c1 | -5 | . | 5 | . | . | -2 | . | . | . | .
O=C(OC12CCCN(C1)/C(=C/c1ccncc1)C2)C1CCCCC1 (stereo not given) | -6 | . | . | . | . | 4 | . | . | . | .
O=[N+]([O-])c1ccc(N2CCc3ccccc3C2)nc1 | -8 | i | 2 | 0.6* | -19 | 4 | 110 | 0 | 131 | 0
Cc1ccc(NC(=S)N(Cc2cccs2)Cc2cc3cccc(C)c3[nH]c2=O)cc1 | -1 | i | 1 | 8.9* | -2 | -4 | 103 | 0 | 96 | 0
Cc1ccccc1OCC(=O)Nc1nnc(C2CCCCC2)s1 | 4 | i | -2 | 0 | -6 | 6 | 102 | 0 | 99 | 0
COc1ccccc1-c1sc2cc3c(cc2c1-c1ccc(OCCN2CCOCC2)cc1)OCO3 | . | . | . | 1 | 1 | . | 106 | 0 | 102 | 0
O=C(O)c1cccc(-n2sc3ccccc3c2=O)c1 | -5 | . | . | 0 | -23 | -3 | . | . | . | .
COc1ccc(/C=N\NC(=O)c2ccccc2OC)cc1COc1c(F)c(F)c(F)c(F)c1F | 2 | i | -1 | 9.2* | -3 | -4 | 99 | 0 | 101 | 0
COc1ccc(/C=C2\CC3(OC(=O)c4ccco4)CCCN2C3)cc1 (stereo not given) | 0 | . | . | . | . | -3 | . | . | . | .
CCCN(CCC)CCCNC(=S)Nc1ccc2nc(N3CCN(C)CC3)cc(C)c2c1 | 1 | i | 35 | 0 | 6 | 5 | . | . | . | .
O=C1/C(=C\c2ccc(-c3ccccc3Cl)o2)SC(=S)N1CC1CCCO1 (stereo not given) | -4 | i | -4 | 0.5* | 4 | -2 | 100 | 0 | 116 | 0
C[C@H](CO)N1C[C@H](C)[C@@H](CN(C)S(=O)(=O)c2cccs2)Oc2c(NC(=O)Nc3ccc4c(c3)OCO4)cccc2C1=O | 1 | . | . | 0 | -5 | 2 | 102 | 0 | 116 | 0
CC(C)(C)OC(=O)NCc1ccccc1/C=C/S(=O)(=O)NCCc1ccccc1 | -1 | . | . | . | . | 1 | . | . | . | .
COc1ccc(S(=O)(=O)Nc2ccc3c(c2)N(C(C)=O)CCC3)cc1OC | 12 | i | 0 | 1.0* | 2 | 4 | 106 | 0 | 100 | 0
COc1cc(N)c(Br)cc1C(=O)O | 0 | i | 10 | 0.7* | 0 | 2 | 92 | 0 | 93 | 0
CCOC(=O)N1CCN(C(=O)C[C@H]2C[C@@]3(C(=O)OC)C(=C[C@H](C4CCCC4)O[C@@H]3C)N(CCC3=CCCCC3)C2=O)CC1 | -5 | . | . | . | . | 3 | . | . | . | .
CN(CCc1ccccn1)C(=O)c1ccc(OC(F)(F)F)cc1 | 0 | i | 4 | 0.8* | -2 | 0 | 98 | 0 | 107 | 0
CC1CCC2(CC1)CCC2NCc1ccc(Br)cc1 (stereo not given) | -3 | . | -3 | . | . | -2 | . | . | . | .
SMILES | NPR2 activator | Rce1 inh | NSD2 HMT inh | Efflux pump inh | V-ATPase pH | NPR1 activator | Cmpd fluor yeast | CaMdr1 efflux inh | CaCdr2 efflux inh | CaCdr1 efflux inh
COc1ccc(C(C(=O)NC(C)(C)C)N(C(=O)CCC(=O)Nc2cc(C)on2)c2cccc(F)c2)cc1 (stereo not given) | -12 | i | 0 | 0 | 0 | -42 | 88 | 0 | 102 | 0
COC(=O)c1cc(S(=O)(=O)N2CCCN(C(C)=O)CC2)cn1C | -1 | . | 0 | . | . | 0 | . | . | . | .
C/C(=N\NC(=O)c1nnn(-c2nonc2N)c1COc1ccc(F)cc1)c1ccc(Cl)cc1 | 0 | i | -12 | 0 | 0 | -5 | 99 | 0 | 109 | 0
CCOc1ccc(C(=O)NCC(C)CN(C)C)cc1OCC (stereo not given) | -2 | i | 0 | 0 | 6 | 1 | . | . | . | .
COC(=O)[C@]12C[C@H](CC(=O)N3CCOCC3)C(=O)N(Cc3ccco3)C1=C[C@H](COCc1ccccc1)O[C@@H]2C | 10 | . | . | . | . | -3 | . | . | . | .
Cc1ccc(NC(=O)C[n+]2cc(-c3ccccc3)n3c2CCC3)c(C)c1 | 3 | i | -1 | 0 | -2 | 0 | 89 | 0 | 87 | 0
S=c1[nH]nc(-c2cccnc2)n1/N=C/c1ccc(Br)s1 | -4 | i | 0 | 8.0* | -1 | -12 | 83 | 0 | 93 | 0
Cc1cc(C)c2nc(-n3nc(C)cc3N)cc(C)c2c1 | -6 | i | -4 | 2.0* | -1 | -3 | 90 | 0 | 95 | 0
COc1ccc(C(C(=O)NC(C)(C)C)N(CC2CCCO2)C(=O)CCC(=O)Nc2cc(C)on2)cc1 (stereo not given) | -5 | i | 0 | 0.8* | 4 | -5 | 100 | 0 | 98 | 0
Oc1ccc(Oc2ccccc2F)c2cccnc12 | -4 | . | . | . | . | 7 | . | . | . | .
COc1ccc(-n2c(SCC(=O)Nc3ncc(Cl)cc3Cl)nc3ccccc32)cc1 | . | i | 2 | 0.8* | . | . | 98 | 0 | 107 | 0

High-throughput results as filed in PubChem BioAssay.
